According to PubChem BioAssay (Tox21):
Values without a mark were called inactive. Inconclusive results are not listed. A call without a number means that no potency is given here. Active and inactive are the calls of the source. Unless noted, calls come from the whole dose curve; as a rule, active = well fitted curve in the direction sought with a large enough effect in the repeat runs; inconclusive = weak or mixed curves; inactive = no such curve, though single readings can be large; an effect the other way counts as inactive or inconclusive.

What was measured:
[1] = qHTS assay for small molecule agonists of the p53 signaling pathway (AID 651631; calls by dose curve; note: nearly all actives have a fitted effect of over 15% in size)
In short: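 Fluorescence intensity from cleaved LiveBLAzer B/G substrate (2 h, room temperature) served as the signal. Beforehand, HCT-116 reporter cells bearing p53 response elements were treated 16 h at 37 °C with DMSO-dissolved compounds.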

[2] = qHTS assay for small molecules that induce genotoxicity in human embryonic kidney cells expressing luciferase-tagged ATAD5 (AID 651632); note: nearly all actives have a fitted effect of over 15% in size
In short: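 Luminescence read-out: after 16 hr compound exposure at 37C, ATAD5-luciferase HEK293T cells received Amplite, 30 min RT, then CCD imaging. A rise in signal marks genotoxic stress.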

[3] = qHTS assay for small molecule agonists of the p53 signaling pathway - cell viability (AID 651633; calls by dose curve;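 note: p53RE-bla HCT reporter cells with a stable beta-lactamase p53 reporter; nearly all actives have a fitted effect of over 30% in size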)
In short: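 Viability counter-read: CellTiter-Glo luminescence (30 min, room temperature) in the same p53RE-bla plates. These plates had been exposed to compounds for 16 h at 37 C.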

[4] = qHTS assay for small molecule disruptors of the mitochondrial membrane potential - cell viability (AID 720634; calls by dose curve;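 note: human HepG2 liver cancer cells; nearly all actives have a fitted effect of over 20% in size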)
In short: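 Luminescence from CellTiter-Glo (ATP content) gave viability in HepG2 cells, read in the same wells as the MMP dye assay after 1 hr compound exposure at 37 C.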

[5] = qHTS assay for small molecule disruptors of the mitochondrial membrane potential (AID 720635)
In short: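 Mitochondrial membrane potential tracked with Mito-MPS dye, red aggregates (ex 540/em 590 nm) against green monomers (ex 490/em 535 nm). Compound treatment 1 hr at 37C, dye 30 min in HepG2.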

[6] = qHTS assay to test for compound auto fluorescence at 590 nm (red) in HepG2 cells (AID 720674)
In short: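 1 hr compound incubation on HepG2 cells, 37 C, 5% CO2; plate read ex 540 nm / em 590 nm; intensities reported as Rose Bengal sodium equivalents.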

[7] = qHTS assay to test for compound auto fluorescence at 535 nm (green) in HepG2 cells (AID 720675)
[8] = qHTS assay to test for compound auto fluorescence at 460 nm (blue) in HEK293 cells (AID 720678)
In short: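 Auto fluorescence in the blue band was quantified as triamterene equivalency. HEK293 cells were seeded at 2,000/well, dosed after a 4-5 hr attachment, and kept overnight at 37C before the 405/460 nm reading.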

[9] = qHTS assay to test for compound auto fluorescence at 590 nm (red) in HEK293 cells (AID 720679)
In short: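 Autofluorescence equivalency to Rose Bengal sodium, 540/590nm, in HEK293 cells exposed overnight to 23 nL compound per well.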

[10] = qHTS assay to test for compound auto fluorescence at 535 nm (green) in HEK293 cells (AID 720680)
[11] = qHTS assay to test for compound auto fluorescence at 460 nm (blue) in HEK293 cell free culture (AID 720681)
In short: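 Blue fluorescence (Ex 405/Em 460 nm, triamterene-equivalent) was read immediately after pin transfer of compound or DMSO into medium (DMEM, 10% FBS) without cells.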

[12] = qHTS assay to test for compound auto fluorescence at 535 nm (green) in HEK293 cell free culture (AID 720682)
In short: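 Intrinsic compound fluorescence is measured in culture medium containing 10% FBS, with excitation at 485 nm and detection at 535 nm, referenced to fluorescein.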

[13] = qHTS assay to test for compound auto fluorescence at 590 nm (red) in HEK293 cell free culture (AID 720683)
In short: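 Red-channel autofluorescence of compounds in culture medium (DMEM, 10% FBS), no cells, measured at 540/590 nm. Rose Bengal sodium is the reference fluorophore for equivalence.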

[14] = qHTS assay to test for compound auto fluorescence at 590 nm (red) in HepG2 cell free culture (AID 720684)
In short: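 Cell-free; medium MEM + 10% FBS; compound or DMSO added by pintool; read Ex 540/Em 590 nm; Rose Bengal sodium as red reference fluorophore.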

[15] = qHTS assay to test for compound auto fluorescence at 460 nm (blue) in HepG2 cell free culture (AID 720685)
In short: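 Cell-free plates of MEM plus 10% FBS received 23 nL compound or DMSO vehicle; blue-channel (405/460 nm) intensity scored against triamterene as reference fluorophore.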

[16] = qHTS assay to test for compound auto fluorescence at 535 nm (green) in HepG2 cell free culture (AID 720686)
[17] = qHTS assay to test for compound auto fluorescence at 460 nm (blue) in HepG2 cells (AID 720687)
In short: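 Blue-channel autofluorescence (Ex/Em 405/460 nm, triamterene-equivalent) was measured after 1 hr compound exposure at 37 C, 5% CO2. Cells were HepG2, plated overnight at 37 C in MEM plus 10% FBS.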

[18] = target: Glucocorticoid receptor (Homo sapiens) (UniProt P04150); experiment: qHTS assay to identify small molecule agonists of the glucocorticoid receptor (GR) signaling pathway (AID 720691; active = well fitted activation curve with a large enough effect in the signal ratio in the repeat runs, not every such curve was filed as active; the % refers to the signal ratio; note: potency is the fitted concentration of half-maximal effect); conditions: GR-bla HeLa, beta-lactamase reporter ratio, 18 h; activation: at 62.4 µM (top of the series) unless noted
Chain of Glucocorticoid receptor (Homo sapiens) (P04150 whole entry, looked up): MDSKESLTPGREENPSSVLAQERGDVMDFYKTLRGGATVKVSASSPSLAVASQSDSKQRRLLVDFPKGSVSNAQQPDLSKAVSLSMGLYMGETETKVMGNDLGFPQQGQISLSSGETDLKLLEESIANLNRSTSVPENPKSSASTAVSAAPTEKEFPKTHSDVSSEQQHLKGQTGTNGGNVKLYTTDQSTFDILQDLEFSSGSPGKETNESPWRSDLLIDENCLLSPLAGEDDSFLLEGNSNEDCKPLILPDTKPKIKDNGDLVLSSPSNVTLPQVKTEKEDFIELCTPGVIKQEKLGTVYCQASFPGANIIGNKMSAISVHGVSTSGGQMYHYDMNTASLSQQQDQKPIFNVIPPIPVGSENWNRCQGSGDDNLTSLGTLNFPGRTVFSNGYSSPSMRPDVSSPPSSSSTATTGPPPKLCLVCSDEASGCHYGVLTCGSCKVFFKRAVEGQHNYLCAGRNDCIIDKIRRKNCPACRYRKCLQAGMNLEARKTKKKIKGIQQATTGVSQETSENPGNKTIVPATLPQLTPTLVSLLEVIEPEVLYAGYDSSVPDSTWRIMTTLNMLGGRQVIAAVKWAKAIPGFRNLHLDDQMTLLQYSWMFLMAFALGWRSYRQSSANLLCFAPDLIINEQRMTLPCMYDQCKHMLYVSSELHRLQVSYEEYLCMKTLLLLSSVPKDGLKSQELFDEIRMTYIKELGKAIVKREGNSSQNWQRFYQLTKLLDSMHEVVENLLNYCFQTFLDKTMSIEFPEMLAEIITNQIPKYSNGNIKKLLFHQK
In short: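 HeLa GR-bla reporter line; cells pre-incubated 4 h, compound in DMSO 18 h at 37 C; LiveBLAzer B/G FRET substrate 2 h RT; fluorescence intensity read-out.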

[19] = target: Glucocorticoid receptor (Homo sapiens) (UniProt P04150); experiment: qHTS assay to identify small molecule antagonists of the glucocorticoid receptor (GR) signaling pathway (AID 720692; active = well fitted inhibition curve with a large enough effect in the signal ratio in the repeat runs, not every such curve was filed as active; the % refers to the signal ratio)
In short: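 Read-out: beta-lactamase FRET substrate fluorescence, 2 h at room temperature, in HeLa cells stably carrying a GRE-driven bla reporter. Compounds were co-incubated with 5 nM dexamethasone agonist (final) for 18 h at 37 C.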

[20] = qHTS assay for small molecules that induce genotoxicity in human embryonic kidney cells expressing luciferase-tagged ATAD5 - cell viability (AID 651634; calls by dose curve; note: nearly all actives have a fitted effect of over 25% in size)
In short: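 HEK293T ATAD5-luc cells, 2,000/well; compound 15.5 hr, 37C/5% CO2; CellTiter-Fluor 30 min, 37C; fluorescence read.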

For `C/C(=C(\CCOP(=O)(O)O)SC(=O)c1ccccc1)N(C=O)Cc1cnc(C)nc1N`, which Potency [1] is on record?
The Potency was “inactive”.

And the Potency [2]?
The Potency was “inactive”.

And the Potency [3]?
Its Potency is “inactive”.

And the Potency [4]?
The Potency was “inactive”.

And the Potency [5]?
The Potency was “inactive”.

What about the fluorescence, relative to Rose Bengal [6] of the same compound?
The fluorescence, relative to Rose Bengal was -0.226% [at 18.6 µM].

What about the fluorescence, % of fluorescein control [7] of the same compound?
Its fluorescence, % of fluorescein control is -0.0371% [at 18.6 µM].

What about the fluorescence, % of triamterene [8] of the same compound?
Its fluorescence, % of triamterene is -0.0569% [at 18.6 µM].

And the fluorescence, % of fluorescent control [9]?
Its fluorescence, % of fluorescent control is 0.166% [at 18.6 µM].

What about the fluorescence, % of fluorescein [10] of the same compound?
The fluorescence, % of fluorescein was -0.205% [at 18.6 µM].

And the fluorescence, % of fluorescent control [11]?
Its fluorescence, % of fluorescent control is -0.0157% [at 18.6 µM].

And the activity change [12]?
The activity change was 0.0312% [at 18.6 µM].

What about the fluorescence, % of fluorescent control [13] of the same compound?
The fluorescence, % of fluorescent control was -0.0062% [at 18.6 µM].

What about the fluorescence, % of Rose Bengal [14] of the same compound?
Its fluorescence, % of Rose Bengal is 0.0762% [at 18.6 µM].

And the fluorescence, % of fluorescent control [15]?
The fluorescence, % of fluorescent control was -0.035% [at 18.6 µM].

And the fluorescence, % of fluorescein control [16]?
The fluorescence, % of fluorescein control was -0.0244% [at 18.6 µM].

And the fluorescence, % of fluorescent control [17]?
The fluorescence, % of fluorescent control was -0.293% [at 18.6 µM].

What about the Potency [18] of the same compound?
The Potency was 11.5 µM (active).

And the Potency [19]?
The Potency was “inactive”.

With `NCC(=O)O` as the compound, how does the Potency [1] read?
Its Potency is “inactive”.

And the Potency [2]?
Its Potency is “inactive”.

And the Potency [3]?
Its Potency is “inactive”.

What about the Potency [4] of the same compound?
Its Potency is “inactive”.

And the Potency [5]?
The Potency was “inactive”.

And the Potency [7]?
The Potency was “inactive”.

What about the outcome [8] of the same compound?
The outcome was “inactive”.

What about the Potency [9] of the same compound?
The Potency was “inactive”.

And the outcome [11]?
Its outcome is “inactive”.

And the outcome [12]?
The outcome was “inactive”.

And the Potency [13]?
Its Potency is “inactive”.

And the Potency [14]?
Its Potency is “inactive”.

And the outcome [15]?
The outcome was “inactive”.

What about the Potency [16] of the same compound?
Its Potency is “inactive”.

And the outcome [17]?
Its outcome is “inactive”.

What about the Potency [18] of the same compound?
Its Potency is “inactive”.

And the Potency [19]?
The Potency was “inactive”.

What does the source list for `O=C(NCCO[N+](=O)[O-])c1cccnc1`?
Potency [1]: inactive; Potency [2]: inactive; Potency [3]: inactive; Potency [4]: inactive; Potency [5]: inactive; Potency [6]: inactive; Potency [7]: inactive; outcome [8]: inactive; Potency [9]: inactive; outcome [10]: inactive; outcome [11]: inactive; outcome [12]: inactive; Potency [13]: inactive; Potency [14]: inactive; outcome [15]: inactive; Potency [16]: inactive; outcome [17]: inactive; Potency [18]: inactive; Potency [19]: inactive

Which Potency [1] does the source give for `COC(=O)c1ccc(I)cc1S(=O)(=O)NC(=O)Nc1nc(C)nc(OC)n1` here?
The Potency was “inactive”.

What about the Potency [2] of the same compound?
The Potency was “inactive”.

And the Potency [3]?
Its Potency is “inactive”.

What about the Potency [4] of the same compound?
Its Potency is “inactive”.

And the Potency [7]?
Its Potency is “inactive”.

And the outcome [8]?
Its outcome is “inactive”.

And the Potency [9]?
Its Potency is “inactive”.

And the outcome [10]?
Its outcome is “inactive”.

What about the outcome [11] of the same compound?
The outcome was “inactive”.

What about the outcome [12] of the same compound?
Its outcome is “inactive”.

And the Potency [13]?
Its Potency is “inactive”.

And the Potency [14]?
Its Potency is “inactive”.

And the outcome [15]?
Its outcome is “inactive”.

And the Potency [16]?
Its Potency is “inactive”.

And the outcome [17]?
The outcome was “inactive”.

And the Potency [18]?
Its Potency is “inactive”.

And the Potency [19]?
Its Potency is “inactive”.

With `CC1=CC[C@H](C(C)C)C=C1` as the compound, how does the Potency [1] read?
The Potency was “inactive”.

And the Potency [2]?
The Potency was “inactive”.

And the Potency [3]?
The Potency was “inactive”.

What about the Potency [20] of the same compound?
Its Potency is “inactive”.

What about the Potency [6] of the same compound?
Its Potency is “inactive”.

What about the Potency [7] of the same compound?
Its Potency is “inactive”.

And the outcome [8]?
The outcome was “inactive”.

And the Potency [9]?
The Potency was “inactive”.

And the outcome [11]?
Its outcome is “inactive”.

And the outcome [12]?
The outcome was “inactive”.

What about the Potency [14] of the same compound?
The Potency was “inactive”.

And the outcome [15]?
Its outcome is “inactive”.

What about the outcome [17] of the same compound?
The outcome was “inactive”.

With `COc1cc2nc(N3CCN(C(=O)C4COc5ccccc5O4)CC3)nc(N)c2cc1OC` (stereo not given) as the compound, how does the Potency [1] read?
Its Potency is “inactive”.

What about the Potency [2] of the same compound?
Its Potency is “inactive”.

And the Potency [3]?
The Potency was “inactive”.

What about the Potency [4] of the same compound?
Its Potency is “inactive”.

And the Potency [5]?
The Potency was “inactive”.

What about the Potency [6] of the same compound?
The Potency was “inactive”.

What about the Potency [7] of the same compound?
The Potency was “inactive”.

What about the outcome [8] of the same compound?
The outcome was “inactive”.

And the outcome [10]?
Its outcome is “inactive”.

And the outcome [11]?
The outcome was “inactive”.

What about the outcome [12] of the same compound?
Its outcome is “inactive”.

And the Potency [13]?
Its Potency is “inactive”.

And the Potency [14]?
Its Potency is “inactive”.

What about the outcome [15] of the same compound?
Its outcome is “inactive”.

And the Potency [16]?
Its Potency is “inactive”.

What about the outcome [17] of the same compound?
Its outcome is “inactive”.

Which results are given for `C/C=C/C(=O)CC`?
activation [1]: -0.927% [at 18 µM]; activation [2]: 0.488% [at 17.9 µM]; activity change, negative = cytotoxicity [3]: -24.4% [at 17.9 µM]; activity change, negative = cytotoxicity [4]: 4.97% [at 17.9 µM]; ratio activity, negative = MMP loss [5]: 2.87% [at 17.9 µM]; fluorescence, relative to Rose Bengal [6]: -0.234% [at 18.6 µM]; fluorescence, % of fluorescein control [7]: 0.0122% [at 18.6 µM]; fluorescence, % of triamterene [8]: -0.166% [at 18.6 µM]; fluorescence, % of fluorescent control [9]: -0.535% [at 18.6 µM]; fluorescence, % of fluorescein [10]: 0.0426% [at 18.6 µM]; fluorescence, % of fluorescent control [11]: 0.0584% [at 18.6 µM]; activity change [12]: 0.0169% [at 18.6 µM]; fluorescence, % of fluorescent control [13]: -0.144% [at 18.6 µM]; fluorescence, % of Rose Bengal [14]: 0.0791% [at 18.6 µM]; fluorescence, % of fluorescent control [15]: -0.0097% [at 18.6 µM]; fluorescence, % of fluorescein control [16]: -0.0146% [at 18.6 µM]; fluorescence, % of fluorescent control [17]: -0.0002% [at 18.6 µM]; activation [18]: -3.49% [at 15 µM]; Potency [19]: inactive
